High-throughput results (PubChem)
This is one part of a sample in which hits are shown more often than they occur.
Sa growth 42C – blocks Staphylococcus aureus growth; 170,000 tested, 0.53% active; S. aureus RN4220 growth, OD600, 20 h, 42 °C; active compounds read low; relative growth, % (no concentration beside the values);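 active = relative growth at most 50% at the other temperature and 20+ points below 30 °C, or under 10% at both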
Sa helicase inh – S. aureus DNA helicase inhibition. purified S. aureus helicase, fluorescence unwinding assay. inhibition, % (no concentration beside the values). 120,000 tested, 0.05% active; in the data active = inhibition above about 25%, passing the limit was not always enough;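 also: 0% = mean of negative control wells and 100% = mean of positive control wells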
The depositor's hits bear a star; · = no result given.

SMILES | Sa growth 42C | Sa helicase inh
Cc1ccc(OC(=O)c2cc(-c3ccc4c(c3)OCCO4)on2)cc1C | 2.2* | ·
Cc1cc(OCCCCCn2ccnc2)cc(C)c1Cl | -0.9* | 31
CCN1CCN(Cc2cc(Cl)c3cccnc3c2O)CC1 | 74 | 27
Cc1ccc(CSc2nc(-c3cccs3)ccc2C#N)cc1 | 99 | ·
CCN1C(=O)c2ccccc2Sc2ccc(C(=O)NCC3CCCO3)cc21 (stereo not given) | 96 | 9
c1ccc2c(OCCCCCn3ccnc3)cccc2c1 | -0.5* | 3
O=C(Nc1ccccc1)Nc1ccc2snnc2c1 | 14 | 13
N=C(N)SCc1cn(-c2ccccc2)nc1-c1ccc(Br)cc1 | 1.1* | -6
Cc1ccc(NC(=O)c2ccc(=O)n(CC(=O)Nc3cccc(C)c3)n2)cc1 | 114 | ·
O=C(CC(Sc1ccc(Br)cc1)C(=O)O)c1ccc(Cl)cc1 (stereo not given) | 2.0* | 12
Fc1ccc(/C=N/c2nc3ccccc3s2)cc1 | 94 | -4
CCOC(=O)c1c(-c2ccccc2)oc2ccc(OCC)cc12 | 48* | 10
CNC1CCC(C(F)(F)F)N(C)C1=O (stereo not given) | 97 | -1
CCOC(=O)C1=C(C)NC(SCC(=O)N2CCOCC2)=C(C#N)C1c1ccco1 (stereo not given) | 109 | 5
CCN(C(=O)CSc1nnc(-c2ccccc2)c(-c2ccccc2)n1)C1CCS(=O)(=O)C1 (stereo not given) | 101 | -7
COc1ccc(CCNC(=O)c2c[nH]n3c(=O)c(Cc4ccccc4Cl)c(C)nc23)cc1OC | 0.7* | ·
CCCN(C(=O)Cc1c(C(=O)O)[nH]c2ccc(Cl)cc12)c1ccc(OCC)cc1 | 29* | ·
CN(C1CCCCC1)S(=O)(=O)c1ccc(C(=O)Nc2ccccc2)cc1 | · | 13
CN(Cn1nc(-c2ccc3c(c2)OCO3)oc1=S)C1CCCCC1 | 45* | 2
O=C(Cc1cccc2ccccc12)NN1C(=O)C2C3C=CC(C3)C2C1=O (stereo not given) | 109 | 11
O=C(Nc1cccc(C(F)(F)F)c1)NC1CC(=O)N(Cc2ccccc2)C1 (stereo not given) | 91 | 4
O=C(/C=C/c1ccc2c(c1)OCO2)Nc1ccc(-n2nncc2-c2ccccc2)cc1 | 102 | 10
N#Cc1ccc(CSc2nc(-c3cccs3)c3c(c2C(=O)O)CCCC3)cc1 | 0.1* | 15
COc1ccc(-c2n[nH]c(=S)o2)cc1OC | 93 | -15
CN(C)c1ccc2nc3ccc(=[N+](C)C)cc-3sc2c1 | 52 | ·
SMILES | Sa growth 42C | Sa helicase inh
Cc1cccc(Cc2cnc(N3C(=N)SC(C)C3=O)s2)c1 (stereo not given) | 2.8* | 0
Cc1ccc(-c2c(CN3CCN(C)CC3)csc2C)cc1 | 6.2* | -10
Cc1cccc(Cn2nnc3c(=O)[nH]c(C4CCN(C(=O)c5ccc(F)cc5)CC4)nc32)c1 | 2.7* | ·
COCc1nnc(NC(=O)c2ccc(S(=O)(=O)N(C)C3CCCCC3)cc2)o1 | 8.5* | -3
Cc1noc(C)c1COc1ccc(C(=O)OCC(=O)NC2CCCc3ccccc32)cc1 (stereo not given) | 104 | 12
CS(=O)c1sc(Br)c2c1C(=O)CC(C)(C)C2 (stereo not given) | 94 | ·
CC(NC(=O)c1ccncc1)C1CC2CCC1C2 (stereo not given) | 106 | 16
O=C(COc1ccc(Cl)cc1)N1CCNCC1 | 112 | 1
Cc1ccc(-c2nnn(CC(=O)N(Cc3ccccc3)C(C(=O)NC3CCCC3)c3ccco3)n2)cc1 (stereo not given) | 114 | 3
CC1=C/C(=N\Nc2nc(C)cc(=O)[nH]2)CC(C)(C)C1 | 82 | -4
Oc1ccc(Cl)cc1-c1csnn1 | 36 | 28
Sc1nc2c(Cl)c(Cl)c(Cl)cc2o1 | -0.8* | 22
O=C(CC(=O)c1c(F)cccc1F)c1ccccc1O | 123 | ·
O=C(CC(SC1CCCCC1)C(=O)O)c1ccc(Br)cc1 (stereo not given) | 131 | 5
CCCCn1c(SCC)nc2cc(S(N)(=O)=O)ccc21 | 104 | -8
C(=C\c1ccccc1)/CNCCN1CCOCC1 | 104 | 17
Nc1ccnn1Cc1ccsc1 | 78 | -2
CCN(CC)c1ccc2c(C)c(CO)c(=O)oc2c1 | 102 | -44
N=c1n(CCN2CCCCC2)c2ccccc2n1CC(O)COc1ccc(Cl)cc1Cl (stereo not given) | 0.3* | ·
O=C(OCCn1ccnc1)c1ccc(-c2ccccc2)cc1 | 3.0* | 9
O=C(NC1CCCCC1)c1sc(=S)n2c1[nH]c(=O)c1ccccc12 | -0.2* | 8
CCCc1nc(-c2ccccn2)[nH]c(=O)c1Cc1c(F)cccc1Cl | 58 | 35
O=c1c2c(nc3c(-c4ccccc4)c[nH]n13)CCC2 | 0.1* | 18
C=CCn1c(CCCO)n[nH]c1=S | 106 | 6
Nc1cccnc1Nc1ccccc1 | 6.4* | -62
SMILES | Sa growth 42C | Sa helicase inh
CCN(CC)C(=O)N1CCN(c2ccccc2)CC1 | 102 | 7
Cc1cccc(C(=O)Nc2cc3c(cc2C)n(C)c(=O)n3C)c1 | 80 | ·
CC(=O)Nc1cccc(C(=O)OCC(=O)c2cc3ccccc3o2)c1 | 116 | -20
CCOc1ccc(CCNC(=O)Cn2sc3nc(C)cc(C)c3c2=O)cc1 | 6.2* | 24
CN1C(=O)S/C(=C/c2ccc(-c3ccc(C(=O)O)c(Cl)c3)o2)C1=O | 58 | 12
Cc1ccccc1NC(=O)/C=C\C(N)=O | -0.5* | 2
Cc1ccc(C(=O)CC(=O)c2ccccc2O)cc1 | 0.8* | 2
N#Cc1c(Cl)nc(Cl)c(Cl)c1Cl | 66 | -3
N#CC1=C2SCN(c3ccccc3)CN2C(=O)CC1c1ccccc1 (stereo not given) | 58 | -2
Cc1cc(C)c2c(c1)/C(=c1/sc3n(c1=O)CN(c1cccc(Br)c1)CN=3)C(=O)N2 | 92 | 4
Cn1c(=O)n(Cc2ccccc2F)c(=O)c2c1nc1n2CCCN1Cc1ccco1 | 95 | 4
Cc1c(CN(C)C)c2c(n1C)C(=O)c1ccc(Br)cc1-2 | 87 | 64*
CC(C)(C)N1COc2ccc3c4c(oc3c2C1)C(=O)c1ccccc1C4=O | 50 | 4
CC(C)c1ccc2c(c1)c1c3n2CCN(CC#N)C3CCC1 (stereo not given) | 89 | 12
COc1ccc(NC(=O)C2CCN(c3nn4cc(-c5ccc(OC)cc5)nc4s3)CC2)cc1 | 101 | -5
Cc1c(O)ccc(-c2n[nH]c(C(F)(F)F)c2Oc2ccccc2)c1O | · | -20
CC1=C(C#N)C(=O)N(CC(C)O)C(=O)/C1=C/c1ccc(-c2ccc(C(=O)OC(C)C)cc2)o1 (stereo not given) | 79 | 31
COc1ccc2c(COC(=O)c3ccc4c(=O)n5c(nc4c3)CCC5)cc(=O)oc2c1 | 84 | 26*
FC(F)(F)COc1ccc(-c2nc(-c3ccc(Cl)cc3)no2)cn1 | 101 | -18
Cc1ccccc1-c1nnn(CC(=O)N2N=C(c3ccc(Cl)cc3)CC2c2ccco2)n1 (stereo not given) | 111 | -6
CCS(=O)(=O)c1nnnn1-c1ccccc1 | 0.1* | -3
NC(=S)N/N=C1/C2C3CC4C1C1C2CC3C41 (stereo not given) | 106 | 9
Cc1cc(NC(=O)c2ccc(N3C(=O)CCC3=O)cc2)nc2c1c(=O)oc1ccccc12 | 0.1* | -11
O=C1NCCN1C(=O)NC1CCCCC1 | 85 | 4
CN(Cn1nc2sc3ccccc3n2c1=S)C1CCCCC1 | 54 | -13
COCC1=C(C(=O)OC(C)OC(=O)OC(C)C)N2C(=O)[C@@H](NC(=O)C(=NOC)c3csc(N)n3)[C@H]2SC1 (stereo not given in full) | 16 | ·
Oc1c(CN2CCOCC2)ccc2ccccc12 | 107 | 3
O=C(Nc1cccc(C(F)(F)F)c1)c1ccc2snnc2c1 | 99 | ·
